Hit rate of the full screen: of about 360,000 compounds, about 8,200 (2.3%) were called active. Cut-off read from the data, not from the text of the source: active = inhibition above about 27%; inactive = the rest. The list comes from a sample in which actives are over-represented; it also holds similar structures and randomly drawn compounds.
What follows are compounds tested against Fructose-bisphosphate aldolase (Mycobacterium tuberculosis (strain ATCC 25618 / H37Rv)) (UniProt P9WQA3) (assay: Mtb FBA enzyme inhibitors, primary screen, biochemical, fluorescence, strain H37Rv (AID 588726;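 note: 0% = vehicle and 100% = reference inhibitor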)). Details: purified M. tuberculosis FBA, fluorescence read-out, at 1 µM, stronger effect = higher value.
Chain of Fructose-bisphosphate aldolase (Mycobacterium tuberculosis (strain ATCC 25618 / H37Rv)) (P9WQA3 whole entry, looked up): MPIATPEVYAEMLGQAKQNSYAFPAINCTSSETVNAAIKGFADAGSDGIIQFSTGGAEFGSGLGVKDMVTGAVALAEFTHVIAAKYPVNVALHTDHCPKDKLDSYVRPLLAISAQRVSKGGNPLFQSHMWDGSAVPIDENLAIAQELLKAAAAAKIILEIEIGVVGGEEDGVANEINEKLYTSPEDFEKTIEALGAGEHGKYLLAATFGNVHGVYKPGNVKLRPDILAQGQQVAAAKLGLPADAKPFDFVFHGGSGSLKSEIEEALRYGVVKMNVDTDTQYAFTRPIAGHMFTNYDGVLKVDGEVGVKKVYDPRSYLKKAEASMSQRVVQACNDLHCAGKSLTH

| Compound | inhibition |
| --- | --- |
| C#CCCOC(=O)N1C2=NC(C(=O)OC)=C(C(=O)OC)[C@@H]3N(C)c4ccc(OC)cc4[C@]23C[C@H]1C(=O)OC | 5.83% (inactive) |
| CCOc1ccc2nc(C(=O)N3CCCC(C)C3)sc2c1 (stereo not drawn) | 0.22% (inactive) |
| COc1ccccc1NC(=O)N(O)C1(C#N)CCCCC1 | 1.6% (inactive) |
| CC(=O)NC1=NC(=O)CS1 | 3.59% (inactive) |
| Cc1cc(NCc2ccco2)n2c(nc3ccccc32)c1C#N | 162% (active) |
| c1cnc(N2CCN(c3ccc4ccccc4n3)CC2)nc1 | 2.95% (inactive) |
| CCOc1ccccc1C1C(C(=O)OC)=CN(C)C=C1C(=O)OC | 180% (active) |
| COc1cc(OC)cc(-c2c(-c3ccc(F)cc3)c3cc(-c4ccc5cc[nH]c5c4)ccc3n2C)c1 | 26.4% (inactive) |
| Cc1cccc(NC(=O)Cc2ccc(Br)cc2)n1 | -1.42% (inactive) |
| COc1cccc(NC(=O)CSc2nnc(C3CCCCC3)n2N)c1 | -1.25% (inactive) |
| O=C(COC(=O)c1ncc(Cl)c(Cl)c1Cl)NCc1ccccc1 | 3.15% (inactive) |
| Cc1nc2c(-c3ccccc3)c(C)[nH]n2c(=O)c1Cl | 47.5% (active) |
| O=C(Nc1cccc(F)c1)c1coc(=O)c(Br)c1 | 171% (active) |
| O=C(COc1ccc2c3c(c(=O)oc2c1)CCC3)NC1CCCCC1 | 14.8% (inactive) |
| COc1ccc2c(c1OC)C(=O)N(c1ncn[nH]1)C2 | 31.1% (active) |
| O=C(NC1CCCCC1)c1ccc2c(=O)n(CC3CCCO3)c(=O)[nH]c2c1 (stereo not drawn) | -9.09% (inactive) |
| CC1CCN(CC(=O)Nc2nccs2)CC1 | -1.23% (inactive) |
| Cc1ccc(C2=NN(C(=O)CSc3nc(N)cc(N)n3)C(c3ccco3)C2)cc1 (stereo not drawn) | 0.79% (inactive) |
| CCN(C(=O)CSc1ncnc2c1cnn2-c1ccccc1)C1CCS(=O)(=O)C1 (stereo not drawn) | 32.7% (active) |
| Cc1ccc2nc(-c3ccc(NC(=O)c4cccnc4)cc3)oc2c1 | -7.14% (inactive) |
| COc1ccc(C2CC(c3cccs3)=Nc3ccccc3S2)cc1OC (stereo not drawn) | 6.74% (inactive) |
| CCOc1ccc(Nc2nc(Cc3nnc(SCC(=O)c4ccc(C)cc4)o3)cs2)cc1 | -1.31% (inactive) |
| CCOC(=O)CN(C(=O)COc1nc(C)cc(C)c1C#N)c1ccc(Cl)cc1 | 0.17% (inactive) |
| COc1cc(-c2nnc(NC(=O)CS(=O)(=O)c3ccc(Cl)cc3)o2)cc(OC)c1OC | -1.58% (inactive) |

| Compound | inhibition |
| --- | --- |
| CCOc1cc(C2C(C(=O)OC)=CN(C3CCCC3)C=C2C(=O)OC)cc(Br)c1O | 9.72% (inactive) |
| O=C(Nc1cccc(Cl)c1)Nc1ccccc1NS(=O)(=O)c1cccs1 | -6.91% (inactive) |
| C[C@H]1CN([C@@H](C)CO)C(=O)CCCn2nncc2CO[C@@H]1CN(C)S(=O)(=O)c1cccc(C#N)c1 | 1.03% (inactive) |
| O=C(Cc1ccccc1[N+](=O)[O-])N1CCN(Cc2ccc3c(c2)OCO3)CC1 | 0.16% (inactive) |
| O=C(NCc1cccnc1)Nc1cccc(NC(=O)NCc2cccnc2)c1F | 2.23% (inactive) |
| COc1ccc(C2CC(c3cccs3)=NN2c2nc(C)c(C(C)=O)s2)cc1OC (stereo not drawn) | 16.3% (inactive) |
| CCCCn1c(O)c(N=NC(=O)Cn2c(C(F)(F)F)nc3ccccc32)c2ccccc21 | 3.68% (inactive) |
| CCN1CCCC1CNC(=O)c1ccc2c(c1)NC(=O)/C(=C\c1ccccc1F)S2 (stereo not drawn) | -6.09% (inactive) |
| CCOC1CS(=O)(=O)CC1OCC (stereo not drawn) | -0.21% (inactive) |
| CC(C)C1Nc2c(C(=O)O)cccc2C(Nc2ccccc2C(=O)O)C1(C)C (stereo not drawn) | 107% (active) |
| Cc1nn(-c2ccccc2)c2c1C(c1cccc([N+](=O)[O-])c1)N(c1ccccc1)C(=O)N2 (stereo not drawn) | -3.95% (inactive) |
| COC(=O)c1c(NC(=O)CN2C(=O)NC(CCc3ccccc3)C2=O)sc2c1CCCCC2 (stereo not drawn) | -0.99% (inactive) |
| CCNc1nc(Oc2ccc(C(=O)OC)cc2)nc(N2CCOCC2)n1 | 0.39% (inactive) |
| Cc1ccccc1NC(=O)CCNS(=O)(=O)c1ccc2[nH]c(=O)oc2c1 | -4.94% (inactive) |
| c1ccc(CSc2ncnc3c2sc2nc(N4CCOCC4)c4c(c23)CCCC4)cc1 | 3.1% (inactive) |
| Cc1cc2nc(C(F)(F)F)cc(-c3cccs3)n2n1 | 9.4% (inactive) |
| CN(C)CCCO/N=C(\c1ccccc1)c1ccncc1 | -1.04% (inactive) |
| CCN1C(=O)CS/C1=N\c1nccs1 | -3.46% (inactive) |
| CCCn1nc(NS(=O)(=O)c2ccc(F)cc2)c2cc3ccccc3nc21 | 1.96% (inactive) |
| CCCN1CCN(C(=O)Cn2ncc3ccccc32)CC1 | 2.25% (inactive) |
| CC(=O)Nc1ccc(Sc2ccccc2C(=O)N2CCCC2)cn1 | 1.32% (inactive) |
| N#Cc1ccc(C(c2ccc(C#N)cc2)n2cncn2)cc1 | 2.3% (inactive) |
| COc1ccc2oc(=O)c(C(=O)N3CCCC3)cc2c1 | 27.7% (active) |
| Cc1ccc(S(=O)(=O)NCc2nc3ccccc3c(=O)n2N)cc1 | 0.87% (inactive) |

| Compound | inhibition |
| --- | --- |
| CC(C(=O)N1CCN(c2ccccc2F)CC1)c1ccc([N+](=O)[O-])cc1 (stereo not drawn) | -0.87% (inactive) |
| Cc1ccc(C(=O)OC(C)CN2CCOCC2)cc1 (stereo not drawn) | -3.53% (inactive) |
| COc1ccc(C2NC(=O)c3ccccc3N2)cc1 (stereo not drawn) | 67% (active) |
| COc1cccc(NC(=O)[C@H](Cc2c[nH]c3ccccc23)NC(=O)[C@@H]2Cc3ccccc3CN2)c1 | 10.6% (inactive) |
| CCCCN(CCCC)CC(O)Cn1c2ccccc2c(=O)c2ccccc21 (stereo not drawn) | 71.2% (active) |
| C[C@@H]1CN([C@@H](C)CO)C(=O)c2c(c3ccccc3n2C)-c2ccccc2CO[C@H]1CN(C)C(=O)C1CC1 | 2.36% (inactive) |
| CCOC(=O)C1CCN(C(=O)C2CCCN(S(=O)(=O)c3ccc(OC)c(Cl)c3)C2)CC1 (stereo not drawn) | 13.8% (inactive) |
| CC(C)Cn1cc(-c2cncc3nccn23)cn1 | 142% (active) |
| CN(C(=O)CSc1nnc(-c2c[nH]c3ccccc23)o1)C1CCS(=O)(=O)C1 (stereo not drawn) | 0.37% (inactive) |
| Cc1ccc2[nH]c3c(=O)n(Cc4ccccn4)cnc3c2c1 | 29.9% (active) |
| Cc1nc(NCCN)c(C#N)c2c1COC(C)(C)C2 | 27.9% (active) |
| O=C(NCCO)c1cccc(-c2cccc3nccn23)c1 | 10.8% (inactive) |
| Cc1ccccc1/[N+]([O-])=C/c1ccncc1 | 0.03% (inactive) |
| CN(C(=O)CSc1nnc(N)s1)c1c(N)n(Cc2ccccc2)c(=O)[nH]c1=O | 1.14% (inactive) |
| COc1cc2c(cc1OC)CC1(CCCCC1)N=C2 | 45% (active) |
| N#CC1(Nc2ccc3c4c(cccc24)CC3)CCCCC1 | 48% (active) |
| CCCSc1ncccc1C(=O)O | 0.16% (inactive) |
| NC(=O)COc1ccc2c3c(c(=O)oc2c1)CCCCC3 | 114% (active) |
| Cc1cccc(C2c3c(n(C)c(=O)n(C)c3=O)N=C3c4ccccc4C(=O)C32)c1 (stereo not drawn) | -1.16% (inactive) |
| COc1ccc(CNC(=O)c2ccc3oc(C(C)C)nc3c2)cc1 | 0.16% (inactive) |
| COc1ccccc1CNC(=O)Cn1c(=O)oc2cc(Cl)ccc21 | -1.01% (inactive) |
| CC1(C)C(=O)C2(CCCCC2)C(=O)OC1c1cccs1 (stereo not drawn) | -0.98% (inactive) |
| COc1ccc(C(=O)OCc2cc(=O)n3ccsc3n2)cc1F | -2.01% (inactive) |
| CC/C(=C\c1ccc(Cl)cc1)c1ccncc1 | -2.63% (inactive) |

| Compound | inhibition |
| --- | --- |
| COC(=O)C1(CCSC)NC(c2ccc(OC)cc2OC)C2C(=O)N(c3cccc(C(C)=O)c3)C(=O)C21 (stereo not drawn) | 1.37% (inactive) |
| CC(=O)Oc1c(C(=O)c2nnc(C)o2)c(=O)n(Cc2ccccc2)c2ccccc12 | 8.77% (inactive) |
| CCCCC(NC(=O)c1cccc(Br)c1)C(=O)O (stereo not drawn) | 3.7% (inactive) |
| COc1cccc(C(=O)N/N=C(\C)c2cccc(NC(=O)c3ccc(F)cc3)c2)c1OC | -1.27% (inactive) |
| CC(=O)C(C)n1cnc2scc(-c3ccc(C)cc3)c2c1=O (stereo not drawn) | -0.72% (inactive) |
| CCCN(C(=O)CSc1nnc(N)s1)c1c(N)n(Cc2ccccc2)c(=O)[nH]c1=O | 48.3% (active) |
| Cc1ccc(F)c(S(=O)(=O)NC(=O)C2(C)CCN2C(=O)c2ccco2)c1 (stereo not drawn) | -2.4% (inactive) |
| COc1ccc(C2c3c(C)nn(-c4ccccc4)c3NC(=O)N2c2ccccc2)cc1 (stereo not drawn) | -0.42% (inactive) |
| COc1cc(CO)ccc1OCC(=O)Nc1cccc2ccccc12 | -1.87% (inactive) |
| CC1(C(=O)NCc2cccc3ccccc23)CCN1Cc1ccc(-c2ccccc2)o1 (stereo not drawn) | 2.7% (inactive) |
| O=C(NCc1ccccc1)C1CNCC(C(=O)NCc2ccccc2)C1 (stereo not drawn) | -0.79% (inactive) |
| O=C(/C=C/[C@H]1O[C@@H](n2ccc(=O)[nH]c2=O)[C@H](O)[C@@H]1O)NCc1ccccn1 | -1.68% (inactive) |
| CCO[C@@H]1OC(C(=O)NC2CC2)=C[C@H](C)[C@H]1CCCO | -0.48% (inactive) |
| COC(=O)Cc1c(C)c2ccc(OCC(=O)NCc3ccc4c(c3)OCO4)cc2oc1=O | 12% (inactive) |
| COc1ccc(NC(=O)c2sccc2SCC#N)cc1 | 0.88% (inactive) |
| COc1ccc(CCNC(=O)C(=O)Nc2ccc3nc4n(c(=O)c3c2)CCCCC4)cc1OC | -5.38% (inactive) |
| CC(C)(C)n1nc(Cc2cccc3ccccc23)c(C#N)c1N | -0.08% (inactive) |
| CCCc1cc(=O)oc2c(C)c(OC(C)C(=O)NCC(O)c3ccccc3)ccc12 (stereo not drawn) | 18.1% (inactive) |
| Cc1ccc(S(=O)Cc2ccc(C(=O)N3CCN(C4CCCCC4)CC3)o2)cc1 (stereo not drawn) | 1.16% (inactive) |
| CC1CCCN(c2ccc(C(=O)NCCc3ccccc3)cn2)C1 (stereo not drawn) | 2.27% (inactive) |
| CC(C)CN1CCNC(=O)C1CC(=O)N(C)CC1CCOCC1 (stereo not drawn) | 91.2% (active) |

— PubChem BioAssay AID588726 (The Scripps Research Institute Molecular Screening Center, 2011)
